Reference: PubChem BioAssay AID1851 (National Center for Advancing Translational Sciences (NCATS), 2009)
Among all 16,000 compounds or so, about 5,100 (32%) were called active. About 25% were inconclusive and are not listed. The call rests on the fitted dose curve; in most records, active means well fitted curve in the direction sought with a large enough effect; inconclusive means small, poorly fitted or top-dose-only effect, or effect the other way; inactive means no such curve, though single readings can be large or run the other way. The list shows a part of the results.

Biological target: Cytochrome P450 3A4 (Homo sapiens) (UniProt P08684)
Sequence (P08684 whole entry, looked up): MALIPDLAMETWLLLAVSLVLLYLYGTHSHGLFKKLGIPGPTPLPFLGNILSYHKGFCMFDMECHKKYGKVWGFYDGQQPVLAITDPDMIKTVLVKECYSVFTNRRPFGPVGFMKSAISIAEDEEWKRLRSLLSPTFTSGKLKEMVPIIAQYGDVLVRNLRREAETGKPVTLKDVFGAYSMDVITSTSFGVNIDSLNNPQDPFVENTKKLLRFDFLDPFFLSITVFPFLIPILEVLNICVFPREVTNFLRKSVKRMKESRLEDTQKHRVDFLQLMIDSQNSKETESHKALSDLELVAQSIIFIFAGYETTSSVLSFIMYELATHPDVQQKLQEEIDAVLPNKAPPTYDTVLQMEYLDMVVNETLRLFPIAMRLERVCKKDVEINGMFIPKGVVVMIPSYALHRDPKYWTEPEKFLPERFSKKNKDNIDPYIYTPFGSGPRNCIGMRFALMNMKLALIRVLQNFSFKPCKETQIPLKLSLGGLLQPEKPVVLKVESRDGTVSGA
Assay: Cytochrome panel assay with activity outcomes
Details: recombinant CYP, pro-luciferin dealkylation, luminescence, p450-cyp3a4; series mostly up to 57.1 µM; activity, negative = inhibition: at the top concentration
On the % scale 0 is the no-effect control and ±100 the full control effect.

Row | Compound | AC50 | activity, negative = inhibition
1 | CCSC[C@@H](N)C(=O)O | – | -3.53% [at 11.4 µM] (inactive)
2 | CC(=C/c1ccccc1)/C=N/n1cnnc1 | 12.6 µM (active) | –
3 | CN(C)c1ccc(-c2ccc3ncnc(N4CCNCC4)c3c2)cc1 | 20 µM (active) | –
4 | CC(C)(CO)Cc1cc(C(C)(C)C)c(O)c(C(C)(C)C)c1 | 2.51 µM (active) | –
5 | c1ccc(-c2nccc(-c3ccc(-n4cnc5ccccc54)cc3)n2)nc1 | – | -16.7% (inactive)
6 | Cc1ccc(/C=N/n2c(COc3ccccc3)n[nH]c2=S)s1 | – | 14.5% (inactive)
7 | CNc1ncncc1-c1ccc(C(=O)N(C)C)cc1 | 5.01 µM (active) | –
8 | O=C(Cn1cnc2ccccc21)NC(c1ccccc1)c1ccccc1 | 7.94 µM (active) | –
9 | COC(=O)Cc1c(C)nc2nc(NCc3ccccc3OC)[nH]n2c1=O | – | -8.91% (inactive)
10 | CC(C)CNc1nc(N)[nH]c(=O)c1NC=O | – | -1.52% [at 11.4 µM] (inactive)
11 | Clc1ccccc1-c1cncnc1NCc1cccs1 | 0.501 µM (active) | –
12 | CC(=O)N1CCc2cc(S(=O)(=O)CCC(=O)Nc3c(C)n(C)n(-c4ccccc4)c3=O)ccc21 | – | -22.1% (inactive)
13 | N[C@H](CCC(=O)NCS(=O)(=O)O)C(=O)O | – | -6.84% (inactive)
14 | COC(=O)/C=C/CSC1=N/C(=C/c2ccc(-n3cncn3)cc2)C(=O)N1 | 2 µM (active) | –
15 | Cc1ccc(C2Nc3ccccc3C(=O)N2Cc2ccco2)cc1 (configuration not stated) | 14.1 µM (active) | –
16 | c1nc(NC2CCNCC2)c2cc(-c3ccc4c(c3)OCO4)ccc2n1 | 25.1 µM (active) | –
17 | C[C@@]1(CCOCc2ccccc2)NC(=O)NC1=O | – | -5.69% [at 11.4 µM] (inactive)
18 | C/C(=C\c1ccc(Cl)cc1)C(C)(C)C(=O)O | – | -11.2% [at 11.4 µM] (inactive)
19 | O=C(O)c1nc(-c2ccccc2)[nH]c1C(=O)O | – | -3.83% [at 11.4 µM] (inactive)

Row | Compound | AC50 | activity, negative = inhibition
20 | Cc1cc(=Nc2ccc3c(c2)c(N)cc(C)[n+]3C)nc(N)n1C | – | 3.03% [at 11.4 µM] (inactive)
21 | C[C@]12C=CC(=O)C=C1CC[C@@H]1[C@H]3C[C@@H](O)[C@](O)(C(=O)CO)[C@@]3(C)C[C@H](O)[C@]12F | – | -2.5% [at 25.6 µM] (inactive)
22 | Cc1cnc(CNc2ccnc(-c3cccc(C#N)c3)n2)cn1 | 12.6 µM (active) | –
23 | CCN(CC)c1ccc(NC(=O)c2cccc(F)c2)c(C)c1 | – | 2.35% [at 2.29 µM] (inactive)
24 | CCCCN(c1ccccc1)c1ncnc2c1cnn2C | – | -28% [at 11.4 µM] (inactive)
25 | O=C(c1ccccc1)c1ccc(OCCn2cnc3ccccc3c2=O)cc1 | – | 26.6% [at 2.29 µM] (inactive)
26 | COc1ccc(CN2C(=O)CN(C3CCCCCC3)C(=O)C2c2ccc(OC)c(OC)c2)cc1 (configuration not stated) | 1.58 µM (active) | –
27 | COc1ccc(CNc2ccnc(-c3ccc4c(c3)OCO4)n2)c(OC)c1 | 1 µM (active) | –
28 | O=C(NCc1n[nH]c(=S)n1-c1cccc(Cl)c1)c1ccc(S(=O)(=O)N2CCCC2)cc1 | 4.47 µM (active) | –
29 | CCOC(=O)N1CCN(C(=O)c2cccn3c(=O)c4cc(Cl)ccc4nc23)CC1 | – | 6.16% (inactive)
30 | O=CN[C@@H](Cc1cnc[nH]1)C(=O)O | – | -4.87% [at 11.4 µM] (inactive)
31 | O=C1/C(=N\O)Cc2ccccc21 | – | 26.9% (inactive)
32 | O=c1ccc(NS(=O)(=O)c2ccccc2)cn1Cc1ccc(Cl)c(Cl)c1 | 6.31 µM (active) | –
33 | O=C(CNC1CCCCCC1)Nc1ccccc1N1CCCCC1 | – | -25% [at 2.29 µM] (inactive)
34 | CC(C)C(=O)N[C@H]1CCCN1C(=O)/C=C\c1ccccc1 | – | -20.7% [at 11.4 µM] (inactive)
35 | C/C(=N/O)c1ccc2cc(Br)c3ccccc3c2c1 | – | -23.8% [at 11.4 µM] (inactive)
36 | COc1ccc(-n2nnnc2SCC(=O)Nc2ccccc2)cc1 | 14.1 µM (active) | –
37 | CN(CCCNC(=O)c1cccn2c(=O)c3ccccc3nc12)Cc1ccccc1 | 1 µM (active) | –
38 | NCCCc1c(-c2ccccc2)nc(N)[nH]c1=O | – | 1.03% [at 11.4 µM] (inactive)

Row | Compound | AC50 | activity, negative = inhibition
39 | C/C(=N\NC(=O)c1cccc(F)c1)c1ccc(Br)s1 | – | -16.5% (inactive)
40 | CC(=O)c1c(N2CCC(C(N)=O)CC2)nc(=S)n(-c2ccccc2)c1C | – | 28.2% [at 2.29 µM] (inactive)
41 | O=C(N/N=C/c1ccc(O)cc1)c1csc2ccccc12 | – | -23.9% [at 11.4 µM] (inactive)
42 | Cn1cccc1C(=O)N1CCC[C@@]2(CCN(Cc3cc(C(F)(F)F)cc(C(F)(F)F)c3)C2)C1 | 15.8 µM (active) | –
43 | Cc1ccc(CNCC(O)(c2ccc(F)cc2)c2ccc(F)cc2)cc1 | 2.24 µM (active) | –
44 | Cc1ccccc1NC(=O)/C(=C/c1ccccc1)c1ccccc1 | – | 12.5% [at 11.4 µM] (inactive)
45 | COc1ccccc1CNc1cc(-c2ccoc2)ncn1 | 15.8 µM (active) | –
46 | N=C(N)SCCSC(=N)N | – | -5.54% [at 11.4 µM] (inactive)
47 | CCN1C(=O)C(O)(C2COC(C)(C)CC2=O)c2ccccc21 (configuration not stated) | – | -1.6% (inactive)
48 | CCc1c(C(C)O)oc2ccc3c(C)cc(=O)oc3c12 (configuration not stated) | – | 7.59% [at 2.29 µM] (inactive)
49 | Cc1ccnc(NS(=O)(=O)c2ccc(N=[N+]=[N-])cc2)n1 | – | 1.05% [at 11.4 µM] (inactive)
50 | Cc1ccc(Oc2nnc(-c3ccccc3)cc2C#N)cc1 | – | -24.2% (inactive)
51 | O=C(NNc1nc2ccccc2s1)C1CC1 | – | -5.94% (inactive)
52 | O=C(O)CSc1cc(C(F)(F)F)nc(-c2ccccn2)n1 | – | -5.8% (inactive)
53 | COc1cccc([C@@H]2Oc3ccc(OC)cc3/C(=N/O[C@@H](C)CN3CCCc4nc(C)c(C)cc43)[C@@H]2O)c1 | 3.16 µM (active) | –
54 | Cc1ccc(C(=O)N2C3C=CC(C3)C2(C(F)(F)F)C(F)(F)F)cc1 (configuration not stated) | 1.12 µM (active) | –
55 | COc1ccc(CNc2ccnc(-c3ccccc3Cl)n2)c(OC)c1 | 3.16 µM (active) | –
56 | O=C1C=CC(=Nc2cccc3c(N=C4C=CC(=O)O4)cccc23)O1 | – | -24.5% [at 11.4 µM] (inactive)
57 | N#C/C(=C\N1CCNC1=S)C(=O)c1ccc2ccccc2c1 | – | -26% [at 11.4 µM] (inactive)
